Assay results: PubChem BioAssay
Unmarked numbers belong to inactive results. How the calls were made is not given here.

Target: Pantothenate synthetase (Mycobacterium tuberculosis (strain ATCC 25618 / H37Rv)) (UniProt P9WIL5)
Assay: Coupled enzyme confirmation of inhibitors against recombinant Mtb PanC (AID 375);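 further: 0% = full reaction with vehicle and 100% = no enzyme background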
Settings: coupled enzyme assay; at 10 µM, active compounds read high

Pantothenate synthetase (Mycobacterium tuberculosis (strain ATCC 25618 / H37Rv)), sequence (P9WIL5 whole entry, looked up): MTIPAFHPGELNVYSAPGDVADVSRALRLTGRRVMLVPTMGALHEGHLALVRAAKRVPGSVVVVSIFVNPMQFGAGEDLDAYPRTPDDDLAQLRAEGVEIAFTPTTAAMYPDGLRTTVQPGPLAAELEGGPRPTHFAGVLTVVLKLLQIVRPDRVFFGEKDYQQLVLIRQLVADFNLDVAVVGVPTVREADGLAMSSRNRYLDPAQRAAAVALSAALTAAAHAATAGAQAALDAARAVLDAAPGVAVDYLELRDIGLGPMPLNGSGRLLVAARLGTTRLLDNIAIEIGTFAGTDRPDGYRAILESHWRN

SMILES	inhibition [%]
CCCN(Cc1cc2ccc(C)cc2[nH]c1=O)C(=O)c1cccnc1	2
CC(C(=O)NC1CCCCCC1)N(c1ccccc1)S(C)(=O)=O (stereo not given)	0
CC(=O)OC(C(=O)NCc1ccco1)c1cccnc1 (stereo not given)	0
CCCCn1c(NCCC)nc2c1c(=O)[nH]c(=O)n2C	0
CCCn1c(N)c(C(=O)CSc2nnc(Cc3ccccc3)o2)c(=O)n(C)c1=O	2
COc1cc(OC)c(NC(=O)c2ccco2)cc1Cl	0
CCOc1ccc(OCC)c(NC(=O)CCCN2C(=O)c3cccnc3C2=O)c1	0
O=P(O)(CN1CCCCCC1)CN1CCCCCC1	0
CCCCN(CC)S(=O)(=O)N1CCC(C(=O)NCc2ccc(F)cc2)CC1	6
Cc1cccc(C(=O)N(C)c2nnc(-c3ccncc3)s2)c1	0
CN(C)c1oc(-c2ccccc2F)nc1C#N	1
COc1ccc(-c2nnc3sc(C(C)N4C(=O)c5ccccc5C4=O)nn23)cc1 (stereo not given)	0
Cn1c(-c2ccccc2)c(CCO)c2ccccc21	9
Nc1nc(-c2ccc(Br)s2)c(Br)s1	2
CS(=O)(=O)N(CC(=O)NCc1ccccn1)c1ccc2c(c1)OCCO2	0
CSc1ccc2c(c1)N(CCC1CCCCN1C)c1ccccc1S2 (stereo not given)	11
O=C(Nc1ccccc1C(=O)O)c1cccc(NC(=O)c2ccc(Br)o2)c1	0
CC(C)Cc1nc(N2CCN(C(=O)c3ccco3)CC2)c(C#N)c2c1CCC2	5
Cc1c(CNCc2cccs2)c(C(=O)O)c(C)n1Cc1ccccc1	0
CC1CC(C)CN(c2nc3c(c(=O)[nH]c(=O)n3C)n2CCCSc2nc3ccccc3s2)C1 (stereo not given)	7

SMILES	inhibition [%]
COc1ncnc2c1N=C1CC(C)(C)CC(N)=C1S2	0
O=C(NCc1ccccc1)C1CCN(S(=O)(=O)c2cccc3cccnc23)CC1	0
Nc1nc(Nc2ccc(Cl)cc2Cl)nc(C(F)(F)F)n1	0
CCOc1ccc(CCN2C(=O)C3C4C=CC(C4)C3C2=O)cc1OCC (stereo not given)	3
CCOC(=O)c1c(NC(=O)Cn2c(C)nc3ccccc32)sc2c1CCC2	0
CCOC(=O)C1CCCN(c2nc3ccccc3nc2C(C#N)C(=O)NCc2ccccc2)C1 (stereo not given)	0
COc1ccc(S(=O)(=O)NC(CC(=O)NCc2ccco2)c2ccco2)cc1 (stereo not given)	3
CCC1(c2ccc(F)cc2)NC(=O)N(CC(=O)c2ccc[nH]2)C1=O (stereo not given)	0
COc1ccc(C2CC(c3ccc(Cl)cc3Cl)n3nc(N)nc3N2)cc1 (stereo not given)	0
C/C(Cl)=C\Cn1c(Nc2ccc(C)cc2)nc2c1c(=O)n(C)c(=O)n2C	3
Oc1ccc(N2CCN(C(c3ccncc3)c3nnnn3C3CCCC3)CC2)cc1 (stereo not given)	11
CNC(=O)c1ccsc1NC(=O)c1ccccc1	4
CN(C(=O)Cn1c(=O)n(CCCCC(=O)NC2CCCC2)c(=O)c2ccccc21)C1CCCCC1	0
CCCc1nnc(NC(=O)NCCN2C(=O)C3C4C=CC(C4)C3C2=O)s1 (stereo not given)	0
CCOc1ccc2oc(-c3ccccc3)c(C(=O)N3CCN(CCO)CC3)c2c1	0
CCSc1ccccc1C(=O)Nc1cccc(OC)c1	0
CC(C)C(=O)Nc1nnc(CCc2nnc(NC(=O)C(C)C)s2)s1	2
CCc1cc(C(=O)OC)c(NC(=O)CCC(=O)O)s1	2
O=C(O)C1CC=CCC1C(=O)Nc1cccc(C(=O)N2CCCCC2)c1 (stereo not given)	0
CC(=O)Nc1c(O)[nH]c2ccccc12	0
